Bioassay records from PubChem.
Sampled rows, rich in hits. Any-hit rate of the full collection: about 3.3%.
Cl transport mod – KCC2 cotransporter modulators, thallium flux, primary screen, cell-based, HEK293 KCC2, FluoZin-2 fluorescence, MLSMR; Solute carrier family 12 member 5 (Homo sapiens), Q9H2X9; KCC2 cells, thallium flux FluoZin-2 fluorescence; B-score of Tl+ flux slope (higher = more flux/activation; lower = inhibition) at 10 µM; 190,000 tested, 2.2% active; AID 1456, 2008;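 active = thallium flux slope and its plate-corrected score both differing from the plate sample mean at a set confidence after two filtering rounds, in either direction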;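 also: slope of fluorescence scaled to starting intensity during 10 to 20 s after thallium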
Target sequence (Q9H2X9 whole entry, looked up): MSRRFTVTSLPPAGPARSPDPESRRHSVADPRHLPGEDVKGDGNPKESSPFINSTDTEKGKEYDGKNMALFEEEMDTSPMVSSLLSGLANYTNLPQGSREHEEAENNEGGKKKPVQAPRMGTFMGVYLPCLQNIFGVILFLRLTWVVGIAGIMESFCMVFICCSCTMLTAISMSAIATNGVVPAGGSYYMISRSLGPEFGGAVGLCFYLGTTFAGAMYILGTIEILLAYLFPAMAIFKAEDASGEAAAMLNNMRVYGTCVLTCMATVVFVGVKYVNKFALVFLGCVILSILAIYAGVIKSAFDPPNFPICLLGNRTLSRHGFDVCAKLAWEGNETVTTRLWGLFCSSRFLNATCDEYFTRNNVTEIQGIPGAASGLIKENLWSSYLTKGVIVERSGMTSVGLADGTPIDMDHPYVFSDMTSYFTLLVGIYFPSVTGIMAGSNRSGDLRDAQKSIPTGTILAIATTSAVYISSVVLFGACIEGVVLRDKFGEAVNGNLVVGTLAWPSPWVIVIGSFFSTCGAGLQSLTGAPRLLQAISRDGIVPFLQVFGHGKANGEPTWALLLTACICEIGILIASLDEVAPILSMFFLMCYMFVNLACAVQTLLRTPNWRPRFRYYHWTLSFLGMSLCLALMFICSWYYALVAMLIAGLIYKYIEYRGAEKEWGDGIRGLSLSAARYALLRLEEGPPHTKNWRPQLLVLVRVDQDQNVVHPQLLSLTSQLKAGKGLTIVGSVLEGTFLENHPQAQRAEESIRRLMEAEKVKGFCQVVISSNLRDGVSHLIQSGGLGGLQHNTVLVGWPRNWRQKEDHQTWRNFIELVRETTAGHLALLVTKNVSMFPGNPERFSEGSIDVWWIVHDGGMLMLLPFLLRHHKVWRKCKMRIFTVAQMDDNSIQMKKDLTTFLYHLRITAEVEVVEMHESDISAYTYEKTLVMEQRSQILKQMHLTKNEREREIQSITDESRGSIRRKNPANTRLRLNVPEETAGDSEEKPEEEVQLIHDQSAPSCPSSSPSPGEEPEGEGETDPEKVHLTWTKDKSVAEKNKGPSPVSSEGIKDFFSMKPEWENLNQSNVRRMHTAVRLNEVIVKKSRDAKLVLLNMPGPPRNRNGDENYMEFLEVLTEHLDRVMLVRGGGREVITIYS
Calb FLC – C. albicans growth inhibition with fluconazole, primary screen, CaCi-2 strain, Alamar Blue fluorescence. growth inhibition, % (test concentration not listed). C. albicans CaCi-2 (fluconazole-resistant clinical isolate) + fluconazole, 48 h. AID 1979, 2009. 300,000 tested, 0.57% active;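 active = growth inhibition above about 58% in most replicates, limit read from the data, passing the limit was not always enough; inconclusive = exactly half the replicates above a set limit; inactive = most replicates below a set limit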;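 also: all wells also contain fluconazole at 8 µg/ml as a sub-toxic cotreatment; 0% = median of DMSO wells and 100% = median of geldanamycin control wells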
PHOSPHO1 block – PubChem AID 1565; Phosphoethanolamine/phosphocholine phosphatase (Homo sapiens), Q8TCT1; 290,000 tested, 1.1% active; recombinant PHOSPHO1, absorbance phosphatase assay; inhibition, % at 13.3 µM; in the data active = inhibition above about 60%
Efflux pump inh – inhibitors of Candida efflux pumps in yeast, primary screen, S. cerevisiae, Nile Red, multiplex; S. cerevisiae Candida pump triplex; inhibition, % at 10 µM; 330,000 tested, 0.44% active; AID 485275, 2010;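 active = plate passing quality check with inhibition over a set limit, or well fluorescence over plate mean plus 4 SD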;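 also: Nile Red retained in pooled yeast measured as flow cytometry median fluorescence; 0% = buffer negative control and 100% = Enniatin B positive control; higher means more Nile Red kept so more efflux inhibition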
H9c2 protect – cardioprotection against H2O2-induced cell death, primary screen, uHTS, H9c2 cells, ATPLite luminescence; AID 588492, 2011; H9c2 cardiomyocytes, H2O2 injury protection, 2 h; 360,000 tested, 0.63% active; protection from H2O2 cell death, % at 20 µM;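 active = compounds giving at least 50% protection of heart cells from peroxide-induced death in the single-dose screen, raw or plate-pattern-corrected value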;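 also: 0% = DMSO wells with peroxide and 100% = DMSO wells without peroxide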
KCC2 secondary – KCC2 modulators in sodium-free buffer, confirmation, cell-based, HEK293 KCC2, thallium flux, secondary assay; FluoZin2 fluorescence; active compounds read high; shares compounds with Cl transport mod; 3,700 tested, 15% active; AID 1713, 2009; normalised thallium flux (F/F0 slope) at 10 µM;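 active = thallium flux slope above the same plate's solvent-only control mean plus 3 SD; inconclusive = the two replicate wells disagree; inactive = no significant difference from solvent-only control wells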
KCC2 bumet counter – thallium flux persisting under bumetanide in KCC2 cells, confirmation, counter-screen for KCC2 modulator project, cell-based, HEK293 KCC2, FluoZin2, secondary assay 3; shares compounds with Cl transport mod; HEK293-KCC2 + bumetanide/ouabain; active compounds read high; normalized thallium flux at 10 µM; 3,700 tested, 49% active; AID 1714, 2009;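 active = thallium entry rate above the same plate's blocked-transporter control wells by more than 3 SD; inconclusive = the two repeat wells disagree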;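 also: raw slope of fluorescence over initial fluorescence between 10 and 20 s after thallium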
KCC2 sec2 – KCC2 modulators without ouabain present, confirmation, cell-based, HEK293 KCC2, thallium flux, FluoZin2, secondary assay 2 | 3,700 tested, 23% active | thallium flux FluoZin2 fluorescence; actives lie on both sides; F/F0 rise rate, 10–20 s post-thallium | shares compounds with Cl transport mod | normalized thallium flux at 10 µM;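 active = thallium flux slope more than 3 SD above or below the plate's solvent-only control mean, mostly below; inconclusive = the two repeat wells disagreed; inactive = no significant shift from solvent-only controls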;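 also: raw slope with 0.1% DMSO as baseline and bumetanide as block control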
HEK counter1 – thallium flux modulation in parental HEK cells, confirmation, counter-screen for KCC2 modulator project, cell-based, counterscreen 1 | shares compounds with Cl transport mod | HEK293 parental cells, thallium flux FluoZin2, ouabain; baseline-ratio fluorescence slope, 10–20 s after thallium | thallium flux rate (normalised fluorescence) at 10 µM | 3,700 tested, 46% active | AID 1716, 2009;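 active = thallium flux rate significantly above the same plate's solvent-only control wells, beyond their mean plus 3 SD; inconclusive = the two replicate wells gave conflicting results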
KCC2 ouabain – KCC2 inhibitors and activators, ouabain retest, confirmation, HEK-KCC2 cells | shares compounds with Cl transport mod | HEK293-KCC2, thallium flux FluoZin2 fluorescence; bidirectional: low = inhibitor, high = activator | raw Tl+ flux slope (below DMSO = inhibition, above = activation) at 10 µM | 3,700 tested, 48% active;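 active = thallium flux slope beyond 3 SD from same-plate DMSO control mean in most replicates, usually higher, sometimes lower; inconclusive = repeat tests gave conflicting results; inactive = no significant difference from controls in most replicates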;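 also: slope of initial-normalized fluorescence between seconds 10 and 20 after thallium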
HEK counter2 – native HEK Tl+ uptake effects, second counter-screen – HEK cells, counterscreen 2, counter-screen for KCC2 modulator project, confirmation; shares compounds with Cl transport mod; HEK293 parental, thallium flux FluoZin-2 fluorescence slope; thallium flux slope at 10 µM; 3,700 tested, 33% active; AID 1718, 2009;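 active = thallium flux slope above the same plate's solvent-control mean plus 3 SD in both duplicate wells; inconclusive = duplicate wells that disagreed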;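 also: run without ouabain in cells lacking the KCC2 cotransporter; slope of fluorescence scaled to its starting value between 10 and 20 s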
Active calls of the source: *; ? = inconclusive; . = no result given.

SMILES | Cl transport mod | Calb FLC | PHOSPHO1 block | Efflux pump inh | H9c2 protect | KCC2 secondary | KCC2 bumet counter | KCC2 sec2 | HEK counter1 | KCC2 ouabain | HEK counter2
CCN(CC(=O)Nc1ccc(OC)cc1)CC(=O)Nc1cccc(C#N)c1 | . | -8 | 10 | 0 | 0 | . | . | . | . | . | .
CCc1nn(C(C)C(=O)N2CCc3ccccc3C2)c(=O)c2cc3occc3n12 (centres undefined) | -5.9* | 4 | 11 | 0 | 11 | ? | 0.0041 | 0.022* | 0.0061* | 0.012* | ?
Cc1ccc(NC(=S)N=Nc2c(O)[nH]c3ccccc23)cc1 | 4.3* | 14 | 0 | 0 | 10 | 0.0076 | 0.018* | 0.033 | 0.02* | 0.032* | 0.013*
COc1ccccc1NC(=O)C1CCCN(S(=O)(=O)c2ccc3c(c2)CC(C)N3C(C)=O)C1 (centres undefined) | . | -22 | 32 | 0 | -11 | . | . | . | . | . | .
Cc1ccc(S(=O)(=O)N2CCCCC2)cc1C(=O)OC(C)C(=O)NC1CCCCC1C (centres undefined) | . | . | . | . | 2 | . | . | . | . | . | .
CC1=C(C(=O)N2CCCCCC2)CC(CC(=O)NC(c2ccccc2)c2ccccc2)C(=O)N1Cc1ccccc1 (centres undefined) | . | . | . | . | -2 | . | . | . | . | . | .
O=C(c1ccc(O)cc1)c1ccc(C(=O)c2ccc(O)cc2)cc1 | 0.72 | -4 | -6 | 0 | -11 | 0.0081 | 0.0074 | 0.027 | 0.0069 | 0.019 | 0.0094
CCOC(=O)c1nn(-c2ccc(C)cc2)c(C)c1C(C)=O | 0.98 | -8 | -7 | 0 | -2 | . | . | . | . | . | .
Cc1ccccc1Cn1c(=O)n(Cc2ccco2)c(=O)c2ccccc21 | 0.19 | -2 | 11 | 0 | -9 | . | . | . | . | . | .
COc1ccc(C(CNC(=O)c2cccc(NS(=O)(=O)c3ccc(C)c(F)c3)c2)N2CCOCC2)cc1 (centres undefined) | . | 1 | . | 0 | -3 | . | . | . | . | . | .
COc1cc(OC)cc(C(=O)NC(C(=O)NCCc2ccccn2)C(C)C)c1 (centres undefined) | . | . | . | 0 | 14 | . | . | . | . | . | .
O=C(OCCCCN1C(=O)c2ccccc2C1=O)c1n[nH]c2ccccc12 | -2.9* | -4 | -3 | 0 | 15 | 0.0048 | 0.0067* | 0.028 | ? | ? | 0.01
Cc1ccc(CNS(=O)(=O)c2cc3c4c(c2)CCN4C(=O)CC3)cc1 | . | 2 | . | 0 | -3 | . | . | . | . | . | .
Cc1ccc(C(=O)CSc2ncnc3sc4c(c23)CCC(C)C4)cc1 (centres undefined) | 4.2* | -5 | -13 | . | -24 | ? | 0.037* | 0.037 | ? | ? | 0.012
Clc1ccc(-c2csc(NNC3=NCCCCC3)n2)cc1 | -4.4* | -11 | -68 | 0 | -10 | ? | 0.0064 | 0.03 | 0.0073 | 0.019* | 0.0095
Cc1cn([C@H]2C[C@H](O)[C@@H](CNC/C=C/c3ccccc3[N+](=O)[O-])O2)c(=O)[nH]c1=O | . | . | . | . | 23 | . | . | . | . | . | .
